Assay results: PubChem BioAssay AID504882 (Broad Institute, 2011)
About 290 (24%) of roughly 1,200 compounds were called active. Not shown: some 9% with an inconclusive outcome. Only a sample is shown. Results with a measured potency or affinity are listed apart. Unmarked numbers belong to inactive results. No rule for the calls is given here.

Assay: LCL viability reduction – cell-based, plate reader, cherry-picks, set 2, cytotoxicity control, dose response (AID 504882);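 also: 0% = neutral control wells and -100% = positive control wells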
Details: EBV lymphoblastoid cells (LCL) viability; series mostly up to 19.5 µM; activity change, negative = cytotoxicity: at the top concentration

Compound	activity change, negative = cytotoxicity
Cc1cc(C)c2sc(NC(=O)C3CC3)nc2c1	2.97%
N#CC1=C(N)OC2=C(C(=O)CCC2)C12C(=O)N1CCCc3cccc2c31 (stereo not given)	23.6%
COc1ccc(-c2csc3ncnc(Sc4nnnn4C)c23)cc1	-16.8%
Clc1ccc(-n2ncc3c(N4CCCC4)ncnc32)cc1	-0.246%
Cc1ccsc1-c1nc(CSCC(=O)N2CCN(c3ccccc3)CC2)c(C)o1	-2.87%
COc1cc(NC(=S)N2CCN(CCO)CC2)cc(OC)c1	2.13%
COc1ccc2cc(C(N)=O)/c(=N\NC(=O)c3ccccc3)oc2c1	16.4%
CCCN1C(=O)C2(SC(NC(C)=O)=NN2C(C)=O)c2cc(C)cc(C)c21 (stereo not given)	18.1%
c1ccc(-c2nnc(-c3ccccn3)s2)nc1	-32.2%
Cc1cc(C)c(OCCn2ccnc2)c(C)c1	-5.95%
COc1ccc(C=Cc2ccc3ccccc3n2)c(OC)c1	3.74%
C[C@@]12C(=O)N(Cc3ccccc3)CC(=O)N1[C@H](/C=C/c1ccccc1)[C@@H]1C(=O)N(c3ccccc3)C(=O)[C@@H]12	1.32%
CCOC(=O)N1CCC(n2c(=S)[nH]c3ccccc3c2=O)CC1	1.97%
O=C1CC(c2ccccc2)Oc2ccccc21 (stereo not given)	9.53%
C[C@@H](C(=O)Nc1ccc2c(c1)OCCO2)n1c(=O)[nH]c2ccccc2c1=O	12.3%
CCCCOc1ccc2c(c1)/C(=C(\C(Cl)=C(Cl)Cl)[N+](=O)[O-])N2	5.83%
Cc1ccc(-n2cc(C(=O)c3ccccc3O)cn2)cc1	-2.73%
COc1ccc(OC)c(S(=O)(=O)NC(C)CCc2ccccc2)c1 (stereo not given)	7.72%
CC(C(=O)N=Nc1c(O)[nH]c2ccccc12)n1cnc2ccccc2c1=O (stereo not given)	7.22%
COc1ccc(Cl)cc1NC(=O)CN(C)S(=O)(=O)c1cccs1	-6.66%
Cc1cc(C)cc(C(=O)NCCC(=O)NCc2cc(=O)n(C)c(=O)n2C)c1	12.5%
COc1ccc(S(=O)(=O)N2CCN(CC(=O)Nc3ccc(C)c(F)c3)CC2)cc1	19.6%
CCOC(=O)C1CCN(S(=O)(=O)Cc2ccccc2)C1=O (stereo not given)	26.9%
Cc1cc(C)c(S(=O)(=O)Nc2nnc(CC(C)C)s2)c(C)c1	7.94%

Compound	activity change, negative = cytotoxicity
CC(=O)c1cc(C(=O)Nc2ccc(C(=O)O)cc2)oc1C	13.6%
CCSc1nnc(NC(=O)CCn2c(=O)oc3ccccc32)s1	12.2%
COC(=O)CCCC[C@@H]1SC[C@@H](NC(=O)OC)[C@@H]1NC(=O)OC	9.98%
COC(=O)c1ccccc1NC(=O)CSc1nnnn1C	19.1%
COc1ccc(N2C3=[N+](CC2(C)O)c2ccccc2CC3)cc1 (stereo not given)	14.6%
O=S(=O)(NC1c2cccc3cccc(c23)C1Sc1ncccn1)c1ccccc1 (stereo not given)	4.11%
COc1ccc(CNC(=O)COC(=O)[C@@H]2CCCN2C(=O)c2cccs2)cc1	25%
S=C(NCC1CCCCC1)Nc1ccc(Oc2ccccc2)cc1	1.93%
O=C(c1noc2c1CCCC2)N1CCCCC1	9.86%
CCOc1ccc(NC(=O)c2cnsn2)cc1	8.89%
CCOC(=O)c1cn2nc(N3CCCCC3)ccc2n1	0.96%
COC(=O)c1ccc2nc(-c3ccc4c(c3)OCO4)cn2c1	4.82%
CCOc1cc(/C=C2/C(=N)N3N=C(CC)SC3=NC2=O)ccc1OC(=O)c1ccco1	16.1%
COC(=O)c1ccc(CSc2nc3c(c(=O)n2-c2ccc(C)cc2)SCC3)o1	6.1%
COC(=O)CSc1ncnc2c1sc1nc3c(cc12)COC(C)(C)C3	-11.8%
CCOC(=O)CNC(=O)CSc1nnc(NC(=O)c2ccc(C)cc2)s1	27.2%
CC(C)(C)C(=O)Nc1nnc(SCC(=O)Nc2ccc3c(c2)OCO3)s1	13.9%
O=C(NCCc1ccccc1)c1ccccc1Cl	8.88%
CCc1nnc(NC(=O)c2ccc(S(=O)(=O)N3CCOCC3)cc2)s1	10.7%
CC(C)N1CCN(c2ccc(OC[C@H]3CO[C@](Cn4cncn4)(c4ccc(Cl)cc4Cl)O3)cc2)CC1	-3.03%
Cc1ccccc1CC(=O)NCc1cccnc1	16.8%
CCOc1cc(Br)cc(/C=N/NC(=O)c2cccnc2)c1O	-28.9%
COc1cccc(/C=N\NC(=O)c2ccc(C)nc2)c1	19.6%
Cc1ccnc(N/C=C(/NC(=O)c2ccccc2)C(=O)N/N=C\c2ccc(F)cc2)n1	9.12%

Compound	activity change, negative = cytotoxicity
CC(NC(=O)CNC(=O)OCc1ccccc1)C(=O)N1CC(O)CC1C(=O)OCc1ccccc1 (stereo not given)	12.6%
O=C(CN1C(=O)C2C3C=CC(C3)C2C1=O)NCCC1=CCCCC1 (stereo not given)	6.89%
COCCn1c(C)cc(C(=O)CSc2nnc3ccccn23)c1C	11.9%
Cc1cc(C(=O)COC(=O)c2cccc(NS(C)(=O)=O)c2)c(C)n1CC1CCCO1 (stereo not given)	17%
CSCCC(NC(=O)c1ccco1)C(=O)OCC(=O)Nc1ncc(Cl)c(C)c1Cl (stereo not given)	26.8%
CNC(=O)C1=NCCCc2cc(OC)c(OC)cc21	24.7%
Nc1ccc(CCNc2ncnc3c2ncn3[C@@H]2O[C@H](CO)[C@@H](O)[C@H]2O)cc1	7.71%
NC(=O)c1ncn([C@@H]2O[C@H](CO)[C@@H](O)[C@H]2O)n1	14.5%
Nc1ccn(C2CCCO2)c(=O)n1 (stereo not given)	14.8%
CC1(C)CC(=O)C(CC2=C(O)CC(C)(C)CC2=O)=C(O)C1	9.73%
CCc1cc(Cl)c(OC)c(C(=O)NC[C@@H]2CCCN2CC)c1O	2.69%
COc1ccc(NC(=O)CCS(=O)(=O)c2ccc3c(c2)CCN3C(C)=O)cc1	8.11%
C=CCn1c(SCc2ccc3nonc3c2)nnc1-c1cccs1	18.4%
COc1c(S(=O)(=O)N2CCN(c3ccc(F)cc3)CC2)ccc(Cl)c1Cl	44.2%
O=C(CCCN1C(=O)/C(=C/c2ccccc2Cl)SC1=S)NNC(=O)c1ccccc1Cl	6.92%
CN1C(=O)C(CC(=O)NC2CCCCC2)SC1=Nc1ccccc1 (stereo not given)	20.7%
CCOc1ccc(-c2nc(CSCC(=O)NCc3ccco3)c(C)o2)cc1	0.208%
COc1ccc(/C=C\C(=O)NCc2ccc3c(c2)cc(C)n3C)cc1OC	7.82%
COc1ccc(-c2csc3ncnc(NCCO)c23)cc1	12.6%
CCOC(=O)Cc1csc(N/N=C\c2ccc(N(C)C)cc2)n1	3.66%
CCCSc1nc2cc(S(=O)(=O)N3CCOCC3)ccc2n1CC	-0.597%
CCc1c(C)nc2cc(-c3ccc(OC)c(OC)c3)nn2c1NCC1CC1	-40.8%
